According to the supplement of paper PMC8728848:
Shown is part of a subset that was picked to be rich in the strongest signals.

Assays:
Assay in all cases: glycan array binding signal (z-score within array); higher = stronger binding
Settings in all cases: glycan notation: IUPAC condensed, linker removed
Fuc(a1-2)Gal(b1-3)GalNAc = target: Fuc(a1-2)Gal(b1-3)GalNAc
Procedure, shortened: (§1)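 Glycan array data came from 3228 arrays in the Consortium for Functional Glycomics database, and only arrays with an available protein sequence were kept. Glycan names were put into IUPAC-condensed notation, and columns mapping to the same glycan were averaged. The binding signal is a within-array Z-score, averaged across arrays of one protein sequence run at different concentrations or buffers and across linkers. A negative Z-score can be read as non-binding.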

Fuc(a1-2)Gal(b1-4)Glc6S = target: Fuc(a1-2)Gal(b1-4)Glc6S
Procedure, shortened: as §1

[1] = target: Fuc(a1-2)Gal(b1-4)[Fuc(a1-3)]GlcNAc(b1-2)Man(a1-3)[Fuc(a1-2)Gal(b1-4)[Fuc(a1-3)]GlcNAc(b1-2)Man(a1-6)]Man(b1-4)GlcNAc(b1-4)GlcNAc
Procedure, shortened: as §1

[2] = target: Fuc(a1-2)[Gal(a1-3)]Gal(b1-3)GlcNAc(b1-2)Man(a1-3)[Fuc(a1-2)[Gal(a1-3)]Gal(b1-3)GlcNAc(b1-2)Man(a1-6)]Man(b1-4)GlcNAc(b1-4)GlcNAc
Procedure, shortened: as §1

[3] = target: Fuc(a1-2)[Gal(a1-3)]Gal(b1-4)Glc
Procedure, shortened: as §1

Gal(a1-3)Gal = target: Gal(a1-3)Gal
Procedure, shortened: as §1

[4] = target: Gal(a1-4)Gal(b1-3)GlcNAc(b1-2)Man(a1-3)[Gal(a1-4)Gal(b1-3)GlcNAc(b1-2)Man(a1-6)]Man(b1-4)GlcNAc(b1-4)GlcNAc
Procedure, shortened: as §1

Gal(b1-3)GalNAc = target: Gal(b1-3)GalNAc
Procedure, shortened: as §1

[5] = target: Gal(b1-3)GlcNAc(b1-2)Man(a1-3)[Gal(b1-3)GlcNAc(b1-2)Man(a1-6)]Man(b1-4)GlcNAc(b1-4)GlcNAc
Procedure, shortened: as §1

[6] = target: Gal(b1-3)GlcNAc(b1-3)Gal(b1-4)GlcNAc
Procedure, shortened: as §1

[7] = target: Gal(b1-3)[Neu5Ac(b2-6)]GalNAc
Procedure, shortened: as §1

Gal(b1-4)Glc = target: Gal(b1-4)Glc
Procedure, shortened: as §1

[8] = target: Gal(b1-4)GlcNAc(b1-3)[Gal(b1-4)GlcNAc(b1-6)]Gal(b1-4)GlcNAc
Procedure, shortened: as §1

[9] = target: Gal(b1-4)GlcNAc(b1-3)[Gal(b1-4)GlcNAc(b1-6)]GalNAc
Procedure, shortened: as §1

Gal4S(b1-4)GlcNAc = target: Gal4S(b1-4)GlcNAc
Procedure, shortened: as §1

Gal4S6S(b1-4)GlcNAc = target: Gal4S6S(b1-4)GlcNAc
Procedure, shortened: as §1

GalNAc(b1-3)Gal = target: GalNAc(b1-3)Gal
Procedure, shortened: as §1

Glc(a1-6)Glc(a1-6)Glc = target: Glc(a1-6)Glc(a1-6)Glc
Procedure, shortened: as §1

Glc(b1-6)Glc = target: Glc(b1-6)Glc
Procedure, shortened: as §1

[10] = target: GlcNAc(a1-4)Gal(b1-4)GlcNAc(b1-3)Gal(b1-4)[Fuc(a1-3)]GlcNAc(b1-3)Gal(b1-4)[Fuc(a1-3)]GlcNAc
Procedure, shortened: as §1

[11] = target: GlcNAc(b1-2)[GlcNAc(b1-4)]Man(a1-3)[GlcNAc(b1-2)Man(a1-6)]Man(b1-4)GlcNAc(b1-4)GlcNAc
Procedure, shortened: as §1

[12] = target: GlcNAc(b1-3)[GlcNAc(b1-6)]Gal(b1-4)GlcNAc
Procedure, shortened: as §1

[13] = target: GlcNAc(b1-4)Gal(b1-4)GlcNAc
Procedure, shortened: as §1

[14] = target: GlcNAc(b1-4)GlcNAc(b1-4)GlcNAc
Procedure, shortened: as §1

[15] = target: Neu5Ac(a2-3)Gal(b1-3)[Fuc(a1-4)]GlcNAc
Procedure, shortened: as §1

[16] = target: Neu5Ac(a2-3)Gal(b1-4)GlcNAc(b1-2)Man(a1-3)[GlcNAc(b1-2)Man(b1-4)GlcNAc(b1-2)Man(a1-6)]Man(b1-4)GlcNAc(b1-4)GlcNAc
Procedure, shortened: as §1

[17] = target: Neu5Ac(a2-3)Gal(b1-4)GlcNAc(b1-6)[Neu5Ac(a2-3)Gal(b1-3)]GalNAc
Procedure, shortened: as §1

[18] = target: Neu5Ac(a2-3)Gal(b1-4)[Fuc(a1-3)]GlcNAc(b1-3)Gal
Procedure, shortened: as §1

[19] = target: Neu5Ac(a2-3)Gal(b1-4)[Fuc(a1-3)]GlcNAc(b1-6)[Neu5Ac(a2-3)Gal(b1-3)]GalNAc
Procedure, shortened: as §1

[20] = target: Neu5Ac(a2-3)Gal(b1-4)[Fuc(a1-3)]GlcNAc6S
Procedure, shortened: as §1

Neu5Ac(a2-3)GalNAc = target: Neu5Ac(a2-3)GalNAc
Procedure, shortened: as §1

Neu5Ac(a2-6)Gal(b1-4)Glc = target: Neu5Ac(a2-6)Gal(b1-4)Glc
Procedure, shortened: as §1

[21] = target: Neu5Ac(a2-6)Gal(b1-4)GlcNAc(b1-2)Man(a1-3)[GlcNAc(b1-2)Man(a1-6)]Man(b1-4)GlcNAc(b1-4)GlcNAc
Procedure, shortened: as §1

[22] = target: Neu5Ac(a2-8)Neu5Ac(a2-3)[GalNAc(b1-4)]Gal(b1-4)Glc
Procedure, shortened: as §1

[23] = target: Neu5Ac(a2-8)Neu5Ac(a2-8)Neu5Ac(a2-8)Neu5Ac(a2-3)[GalNAc(b1-4)]Gal(b1-4)Glc
Procedure, shortened: as §1

[24] = target: Neu5Gc(a2-3)Gal(b1-3)[Fuc(a1-4)]GlcNAc
Procedure, shortened: as §1

Neu5Gc(a2-6)GalNAc = target: Neu5Gc(a2-6)GalNAc
Procedure, shortened: as §1

B1: CLEC9a (Mus musculus), Q8BRU4 (protein)
chain: MHAEEIYTSLQWDIPTSEASQKCQSPSKCSGAWCVVTMISCVVCMGLLATSIFLGIKFFQVSSLVLEQQERLIQQDTALVNLTQWQRKYTLEYCQALLQRSLHSGSDCSPCPHNWIQNGKSCYYVFERWEMWNISKKSCLKEGASLFQIDSKEEMEFISSIGKLKGGNKYWVGVFQDGISGSWFWEDGSSPLSDLLPAERQRSAGQICGYLKDSTLISDKCDSWKYFICEKKAFGSCI
- glycan array binding signal (z-score) (Fuc(a1-2)Gal(b1-3)GalNAc): 0.078
- glycan array binding signal (z-score) (Fuc(a1-2)Gal(b1-4)Glc6S): 0.626
- glycan array binding signal (z-score) [1]: 2.21
- glycan array binding signal (z-score) [2]: 3.03
- glycan array binding signal (z-score) [3]: 1.11
- glycan array binding signal (z-score) (Gal(a1-3)Gal): 1.37
- glycan array binding signal (z-score) [4]: 3.35
- glycan array binding signal (z-score) (Gal(b1-3)GalNAc): -0.657
- glycan array binding signal (z-score) [5]: 1.97
- glycan array binding signal (z-score) [6]: 1.18
- glycan array binding signal (z-score) [7]: 1.89
- glycan array binding signal (z-score) (Gal(b1-4)Glc): -0.825
- glycan array binding signal (z-score) [8]: 0.779
- glycan array binding signal (z-score) [9]: 1.87
- glycan array binding signal (z-score) (Gal4S(b1-4)GlcNAc): 1.88
- glycan array binding signal (z-score) (Gal4S6S(b1-4)GlcNAc): -1.4
- glycan array binding signal (z-score) (GalNAc(b1-3)Gal): 0.273
- glycan array binding signal (z-score) (Glc(a1-6)Glc(a1-6)Glc): -0.171
- glycan array binding signal (z-score) (Glc(b1-6)Glc): 0.001
- glycan array binding signal (z-score) [10]: 0.915
- glycan array binding signal (z-score) [11]: 4.01
- glycan array binding signal (z-score) [12]: -1.89
- glycan array binding signal (z-score) [13]: 0.714
- glycan array binding signal (z-score) [14]: 2.95
- glycan array binding signal (z-score) [15]: -0.871
- glycan array binding signal (z-score) [16]: 2.01
- glycan array binding signal (z-score) [17]: -0.1
- glycan array binding signal (z-score) [18]: -1.7
- glycan array binding signal (z-score) [19]: 1.35
- glycan array binding signal (z-score) [20]: -0.627
- glycan array binding signal (z-score) (Neu5Ac(a2-3)GalNAc): -1.07
- glycan array binding signal (z-score) (Neu5Ac(a2-6)Gal(b1-4)Glc): 0.132
- glycan array binding signal (z-score) [21]: -0.365
- glycan array binding signal (z-score) [22]: 0.872
- glycan array binding signal (z-score) [23]: 2.43
- glycan array binding signal (z-score) [24]: -0.987
- glycan array binding signal (z-score) (Neu5Gc(a2-6)GalNAc): -0.83
